In PubChem BioAssay (NCATS):
Several values for one entry are separate records, joined by “and”; a condition that tells them apart may be missing. Equal values may be shown once. Results filed as inconclusive are left out. Activity calls are given as the source filed them. Unless noted, calls come from the whole dose curve; as a rule, active = well fitted curve in the direction sought with a large enough effect; inconclusive = small, poorly fitted or top-dose-only effect, or another doubt; inactive = no such curve, though single readings can be large; an effect the other way counts as inactive or inconclusive.

Legend:
[1] = molecular target: ATP-dependent DNA helicase Q1 (Homo sapiens) (UniProt P46063); test: qHTS Validation Assay for Inhibitors of RecQ-Like Dna Helicase 1 (RECQ1) (AID 2353); details: recombinant RECQ1 helicase DNA unwinding assay; series mostly up to 25.6 µM;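 note: plate controls were DMSO vehicle for no effect and enzyme-free control for full effect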
Chain of ATP-dependent DNA helicase Q1 (Homo sapiens) (P46063 whole entry, looked up): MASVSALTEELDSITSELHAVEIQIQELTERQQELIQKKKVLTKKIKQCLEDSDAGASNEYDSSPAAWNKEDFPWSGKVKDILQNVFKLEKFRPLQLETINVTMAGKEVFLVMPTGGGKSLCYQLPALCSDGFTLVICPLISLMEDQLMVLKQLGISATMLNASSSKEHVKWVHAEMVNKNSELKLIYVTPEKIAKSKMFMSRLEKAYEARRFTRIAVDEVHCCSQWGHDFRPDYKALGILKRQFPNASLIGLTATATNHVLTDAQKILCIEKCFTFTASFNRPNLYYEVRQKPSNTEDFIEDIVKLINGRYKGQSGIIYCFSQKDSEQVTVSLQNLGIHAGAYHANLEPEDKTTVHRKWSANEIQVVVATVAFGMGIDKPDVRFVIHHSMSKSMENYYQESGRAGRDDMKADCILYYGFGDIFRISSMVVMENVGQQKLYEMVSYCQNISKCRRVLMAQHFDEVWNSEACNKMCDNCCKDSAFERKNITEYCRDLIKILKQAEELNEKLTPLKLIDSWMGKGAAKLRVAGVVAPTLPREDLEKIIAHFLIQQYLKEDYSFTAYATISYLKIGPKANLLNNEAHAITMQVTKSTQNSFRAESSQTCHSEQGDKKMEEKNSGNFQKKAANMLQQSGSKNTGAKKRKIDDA
How it was run: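 50 nM RECQ1T1 preincubated 15 min with compound in Tris pH 8.0 buffer with MgCl2, DTT, Tween-20 and 2.5 ug/ml poly(dI-dC); started with 200 nM TAMRA/BHQ-2 forked duplex and 2 mM ATP. Unwinding read as fluorescence (525/598 nm), two reads 2 h apart.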

[2] = qHTS for differential inhibitors of proliferation of Plasmodium falciparum line 7G8 (AID 1815); details: Plasmodium falciparum 7G8 proliferation inhibition; series mostly up to 28.7 µM;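 note: parasite growth measured after three days of incubation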; note: potency is the fitted concentration of half-maximal effect;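 for activity change, negative = inhibition: plate controls were vehicle wells for no effect and reference inhibitor wells for full effect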
[3] = qHTS for differential inhibitors of proliferation of Plasmodium falciparum line GB4 (AID 1816); details: Potency: Plasmodium falciparum GB4 proliferation inhibition; series mostly up to 28.7 µM;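 note: parasite growth measured after 72 h incubation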; note: potency is the fitted concentration of half-maximal effect;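 for activity change, negative = inhibition: 0% = vehicle DMSO and -100% = reference inhibitor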
[4] = qHTS Assay for Modulators of Human Peripheral Myelin Protein 22 (PMP22) Expression/Activity (AID 1967; active = well fitted curve in the direction sought with a large enough effect in the signal ratio; the % refers to the signal ratio;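 note: 0% = untreated cells and 100% end not stated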); details: Cell-based PMP22 reporter, dual-color luciferase ratio, 0% = compound-free control cells, mouse Pmp22 promoter in mouse Schwann cells; series mostly up to 115 µM
How it was run: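 Mouse MSC80 Schwann line, Pmp22 promoter–CBG68 reporter, EF-alpha–CBR internal control. 24h compound exposure, 37 °C/5% CO2, DMEM + 10% FBS. Readout: corrected green/red luminescence ratio, normalized to untreated cells; concentration-response curves fitted and classified.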

[5] = qHTS profiling for inhibitors of Plasmodium falciparum proliferation (AID 504749); note: potency is the fitted concentration of half-maximal effect;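 for activity, negative = inhibition: 0% = DMSO vehicle and full inhibition = artemisinin control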; for all read-outs here: nearly all actives have a fitted effect of over 60% in size; details: P. falciparum in erythrocytes, SYBR Green DNA, 72 h; for activity, negative = inhibition: at 28.7 µM (top of the series)
How it was run: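 Parasite proliferation within erythrocytes, 72 h exposure. Endpoint: SYBR Green I fluorescence after overnight lysis at room temperature. Controls: 0.29 uM artemisinin, DMSO.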

[6] = qHTS for differential inhibitors of proliferation of Plasmodium falciparum line W2 (AID 1883); details: Potency: Plasmodium falciparum W2 proliferation inhibition; series mostly up to 28.7 µM;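 note: parasites grown with compound for 72 h before lysis and staining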; note: potency is the fitted concentration of half-maximal effect;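 for activity change, negative = inhibition: 0% = vehicle wells and -100% = control inhibitor wells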
[7] = AP1 Signaling Pathway (AID 357; active = well fitted curve in either direction with a large enough effect, not every such curve was filed as active;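 note: ME-180 reporter cells stimulated with EGF at its EC50 level; % is set by controls: 0 for no effect and ±100 for the full control effect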); details: ME-180 AP-1-bla reporter, EGF-induced, beta-lactamase ratio, 5 h; at 7.69 µM (top of the series) unless noted
How it was run: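 Cells are seeded overnight, exposed to compound titrations and an EC50 level of EGF for 5 hours at 37 °C, then loaded with CCF4 dye for 2.5 hours. Beta-lactamase activity under the AP-1 element is read as a blue/green ratio.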

[8] = molecular target: Cytochrome P450 1A2 (Homo sapiens) (UniProt P05177); test: p450-cyp1a2 (AID 410; calls by dose curve; note: potency is the fitted concentration of half-maximal effect;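 for activity change, negative = inhibition: -100% = full effect of reference inhibitor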); details: recombinant CYP1A2, luciferin-ME demethylation, luminescence; series mostly up to 57 µM
Chain of Cytochrome P450 1A2 (Homo sapiens) (P05177 whole entry, looked up): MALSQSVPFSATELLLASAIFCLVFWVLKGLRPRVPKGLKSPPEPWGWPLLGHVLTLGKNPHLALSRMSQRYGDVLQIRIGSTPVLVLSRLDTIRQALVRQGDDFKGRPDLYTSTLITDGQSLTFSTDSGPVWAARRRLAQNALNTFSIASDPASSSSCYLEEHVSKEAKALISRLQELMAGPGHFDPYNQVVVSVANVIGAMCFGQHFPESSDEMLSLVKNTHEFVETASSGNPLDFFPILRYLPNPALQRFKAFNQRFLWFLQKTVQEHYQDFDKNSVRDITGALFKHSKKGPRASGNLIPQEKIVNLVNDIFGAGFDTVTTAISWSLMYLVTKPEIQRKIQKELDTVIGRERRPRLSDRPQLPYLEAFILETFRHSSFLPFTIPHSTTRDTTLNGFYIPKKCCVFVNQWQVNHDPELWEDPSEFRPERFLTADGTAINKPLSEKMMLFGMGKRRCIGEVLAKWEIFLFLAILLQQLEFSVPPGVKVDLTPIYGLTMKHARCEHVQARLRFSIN
How it was run: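 Luminescent readout of luciferin formed from Luciferin-ME by human CYP1A2; data normalized against complete inhibition by 57 uM furafylline. Enzyme 20nM, substrate 100uM at Km, 100mM KPO4 buffer, 60 min reaction at room temperature.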

[9] = NFAT Signaling Pathway (AID 444; active = well fitted curve in either direction with a large enough effect, not every such curve was filed as active;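 note: carbachol stimulus at about its EC50 of 1 µM final; % is set by controls: 0 for no effect and ±100 for the full control effect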); details: Jurkat NFAT-bla M1, carbachol, beta-lactamase ratio, 5 h; at 7.69 µM (top of the series) unless noted
How it was run: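 Jurkat cells carrying an NFAT-driven β-lactamase reporter and co-transfected muscarinic M1 receptor were treated with compound plus carbachol (1 uM final, an EC50 level) for 5 h at 37 °C. CCF4 loading followed for 1 h at RT; 460/530 nm ratio gave %activity.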

[10] = Stat Signaling Pathway (AID 446; active = well fitted curve in either direction with a large enough effect, not every such curve was filed as active;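 note: ME-180 cervical cancer cells given 40 pM IL-6 alongside compound; SIE-controlled beta-lactamase reporter measured as 460/530 nm FRET emission ratio; % is set by controls: 0 for no effect and ±100 for the full control effect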); details: ME-180 SIE beta-lactamase reporter, IL-6 stimulated, 5 h; at 7.69 µM (top of the series) unless noted
How it was run: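 ME-180 cells carrying a SIE-driven beta-lactamase reporter are stimulated with 40 pM IL-6 for 5 h at 37C in the presence of compound. The 460/530 nm FRET substrate ratio is read after 2.5 h at RT. Data are normalised to 300 pM IL-6 and to 125 nM JAK inhibitor controls.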

[11] = molecular target: Glucocorticoid receptor (Homo sapiens) (UniProt P04150); test: GR-GFP Redistribution (AID 450;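 active = compounds whose dose series gives a full or clear partial fitted curve of increased nuclear translocation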; note: potency is the fitted concentration of half-maximal effect); details: U2OS GR-GFP nuclear translocation, laser cytometry, 2 h
Chain of Glucocorticoid receptor (Homo sapiens) (P04150 whole entry, looked up, the tested form may be a part): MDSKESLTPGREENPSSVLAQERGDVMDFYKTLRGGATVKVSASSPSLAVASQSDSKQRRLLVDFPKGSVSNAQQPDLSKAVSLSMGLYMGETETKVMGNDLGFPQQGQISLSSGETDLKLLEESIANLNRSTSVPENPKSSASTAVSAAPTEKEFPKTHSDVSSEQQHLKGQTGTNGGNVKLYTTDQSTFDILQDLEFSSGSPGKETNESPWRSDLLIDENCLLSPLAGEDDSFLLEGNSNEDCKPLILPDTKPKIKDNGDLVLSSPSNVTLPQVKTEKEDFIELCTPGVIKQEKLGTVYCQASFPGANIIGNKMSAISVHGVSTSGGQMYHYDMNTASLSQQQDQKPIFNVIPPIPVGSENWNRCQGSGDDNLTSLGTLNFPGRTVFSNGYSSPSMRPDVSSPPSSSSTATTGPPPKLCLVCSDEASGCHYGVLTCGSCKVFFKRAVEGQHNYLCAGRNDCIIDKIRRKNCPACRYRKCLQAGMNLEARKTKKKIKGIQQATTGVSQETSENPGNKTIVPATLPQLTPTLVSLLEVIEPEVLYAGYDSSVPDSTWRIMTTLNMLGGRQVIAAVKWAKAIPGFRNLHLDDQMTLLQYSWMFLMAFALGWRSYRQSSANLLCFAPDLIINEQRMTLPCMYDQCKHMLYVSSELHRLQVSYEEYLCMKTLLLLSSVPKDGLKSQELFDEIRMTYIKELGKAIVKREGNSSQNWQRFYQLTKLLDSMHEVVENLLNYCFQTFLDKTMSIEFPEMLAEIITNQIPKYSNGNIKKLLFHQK

[12] = molecular target: Glucocorticoid receptor (Homo sapiens) (UniProt P04150); test: GR-EFC Redistribution (AID 451; calls by dose curve; note: potency is the fitted concentration of half-maximal effect); details: CHO-K1 GR-EFC translocation, beta-gal luminescence, 2 h
How it was run: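 CHO-K1 cells stably expressing nuclear-localized β-gal enzyme acceptor and GR fused C-terminally to the enzyme donor fragment; ligand-driven nuclear translocation restores β-gal by complementation. Compounds titrated up to 46 uM final, 2 h at 37 °C; luminescence read.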

[13] = molecular target: Guanine nucleotide-binding protein G(i) subunit alpha-1 (Homo sapiens) (UniProt P63096); test: qHTS Assay for Inhibitors of RGS12 GoLoco Motif Activity (Green Fluorophore) (AID 879); details: Galphai1/FITC-RGS12 GoLoco peptide, fluorescence polarization; series mostly up to 57.1 µM;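 note: 0% = labeled peptide with Gαi1 and full inhibition = labeled peptide alone without protein; negative values mean loss of peptide binding seen as reduced polarization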
Chain of Guanine nucleotide-binding protein G(i) subunit alpha-1 (Homo sapiens) (P63096 whole entry, looked up): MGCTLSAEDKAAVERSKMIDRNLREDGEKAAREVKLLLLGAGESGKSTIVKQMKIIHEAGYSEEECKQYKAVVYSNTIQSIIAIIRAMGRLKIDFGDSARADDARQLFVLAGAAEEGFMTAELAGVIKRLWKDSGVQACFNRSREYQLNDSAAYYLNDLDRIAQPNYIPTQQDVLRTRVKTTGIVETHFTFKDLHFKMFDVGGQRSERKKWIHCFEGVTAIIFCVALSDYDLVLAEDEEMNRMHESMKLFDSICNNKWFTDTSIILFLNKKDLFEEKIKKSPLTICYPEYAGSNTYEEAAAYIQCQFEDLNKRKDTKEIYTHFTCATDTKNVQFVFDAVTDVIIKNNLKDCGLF
How it was run: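 Fluorescence polarization assay: 50 nM Gαi1 with 10 nM FITC-labeled RGS12 GoLoco peptide in 10 mM Tris pH 7.5, 150 mM NaCl, 0.1 mM GDP, 0.05% NP40, 10 min at room temperature with compound.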

[14] = molecular target: Pyruvate kinase (Leishmania mexicana) (UniProt Q27686); test: qHTS Validation Assay for Inhibitors of Leishmania Mexicana Pyruvate Kinase (AID 945);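 note: 0% = DMSO only neutral control wells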; details: purified L. mexicana pyruvate kinase, enzyme activity, E451W mutant enzyme; series mostly up to 57.5 µM
Chain of Pyruvate kinase (Leishmania mexicana) (Q27686 2-499 E452W): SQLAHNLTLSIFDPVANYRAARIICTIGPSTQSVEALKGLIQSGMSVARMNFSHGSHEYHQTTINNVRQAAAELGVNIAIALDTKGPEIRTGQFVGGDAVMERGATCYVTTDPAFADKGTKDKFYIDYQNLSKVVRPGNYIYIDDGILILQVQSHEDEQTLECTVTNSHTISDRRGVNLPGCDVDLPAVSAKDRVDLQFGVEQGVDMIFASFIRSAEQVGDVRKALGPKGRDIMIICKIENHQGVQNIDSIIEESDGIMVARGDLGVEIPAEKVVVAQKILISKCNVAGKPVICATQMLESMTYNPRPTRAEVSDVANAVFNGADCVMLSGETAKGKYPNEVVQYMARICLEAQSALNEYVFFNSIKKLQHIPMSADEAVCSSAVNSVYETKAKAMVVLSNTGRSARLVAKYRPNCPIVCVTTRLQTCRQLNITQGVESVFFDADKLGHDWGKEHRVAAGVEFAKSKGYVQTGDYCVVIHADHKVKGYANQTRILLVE
How it was run: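 qHTS eight-point titrations against 0.2 nM LmPYK (E451W) in imidazole buffer pH 7.2 with 0.5 mM PEP, 0.1 mM ADP; 1 h, room temperature. Readout: PKLight luminescence, normalized to neutral DMSO wells.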

[15] = molecular target: Pyruvate kinase PKM (Homo sapiens) (UniProt P14618); test: qHTS Assay for Activators of Human Muscle Pyruvate Kinase (AID 954; active = well fitted curve in the direction sought with a large enough effect, not every such curve was filed as active;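 note: 0% = uninhibited enzyme and -100% = no enzyme or full thiadiazolimine inhibition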); details: purified human muscle pyruvate kinase, luciferase-coupled luminescence, 1 h; series mostly up to 57.5 µM
Chain of Pyruvate kinase PKM (Homo sapiens) (P14618 whole entry, looked up): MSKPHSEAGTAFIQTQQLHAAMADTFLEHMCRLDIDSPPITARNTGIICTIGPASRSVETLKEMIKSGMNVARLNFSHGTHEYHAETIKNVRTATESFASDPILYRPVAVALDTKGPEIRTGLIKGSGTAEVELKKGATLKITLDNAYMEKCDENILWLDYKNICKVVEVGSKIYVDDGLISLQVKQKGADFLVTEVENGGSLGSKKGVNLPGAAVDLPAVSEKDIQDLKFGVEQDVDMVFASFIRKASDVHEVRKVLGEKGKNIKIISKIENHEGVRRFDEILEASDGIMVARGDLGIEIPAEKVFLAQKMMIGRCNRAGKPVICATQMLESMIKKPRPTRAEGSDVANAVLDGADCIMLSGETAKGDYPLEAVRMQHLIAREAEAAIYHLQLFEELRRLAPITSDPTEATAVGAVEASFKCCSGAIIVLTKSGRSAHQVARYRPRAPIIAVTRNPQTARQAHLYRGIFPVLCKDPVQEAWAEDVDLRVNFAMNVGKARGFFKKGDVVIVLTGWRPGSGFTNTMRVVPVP
How it was run: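 Purified human PKM2 (0.1 nM) with 0.5 mM PEP (Km) and 0.1 mM ADP in 50 mM imidazole pH 7.2, KCl, MgCl2, 1 h at room temperature; ATP formed read by coupled luciferase luminescence. Normalized to no-enzyme/110 uM thiadiazolimine inhibition; 0.3 nM enzyme column for activation.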

[16] = molecular target: alpha-glucosidase (Oryza sativa, rice) (UniProt Q653V4); test: Counterscreen for Glucocerebrosidase Inhibitors: qHTS Assay for Rice alpha-Glucosidase at pH 5.0 (AID 997); details: rice alpha-glucosidase enzyme activity; series mostly up to 76.9 µM;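 note: 0% = full activity with enzyme and -100% = basal without enzyme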
How it was run: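 Rice alpha-glucosidase (4 nM final) with 400 uM 4-methylumbelliferyl-alpha-D-glucopyranoside in citrate buffer pH 5.0, 20 min at room temperature, stopped at pH 10; fluorescence 365/440 nm, compounds 0.7 nM–77 uM, AC50 from Hill fits.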

[17] = molecular target: RecQ-like DNA helicase BLM (Homo sapiens) (UniProt P54132); test: qHTS Validation Assay for Inhibitors of Bloom's syndrome helicase (BLM) (AID 2364); details: BLM helicase DNA unwinding, fluorescence, in vitro; series mostly up to 57.1 µM;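 note: plate controls were DMSO vehicle for no effect and enzyme-free control for full effect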
Chain of RecQ-like DNA helicase BLM (Homo sapiens) (P54132 whole entry, looked up): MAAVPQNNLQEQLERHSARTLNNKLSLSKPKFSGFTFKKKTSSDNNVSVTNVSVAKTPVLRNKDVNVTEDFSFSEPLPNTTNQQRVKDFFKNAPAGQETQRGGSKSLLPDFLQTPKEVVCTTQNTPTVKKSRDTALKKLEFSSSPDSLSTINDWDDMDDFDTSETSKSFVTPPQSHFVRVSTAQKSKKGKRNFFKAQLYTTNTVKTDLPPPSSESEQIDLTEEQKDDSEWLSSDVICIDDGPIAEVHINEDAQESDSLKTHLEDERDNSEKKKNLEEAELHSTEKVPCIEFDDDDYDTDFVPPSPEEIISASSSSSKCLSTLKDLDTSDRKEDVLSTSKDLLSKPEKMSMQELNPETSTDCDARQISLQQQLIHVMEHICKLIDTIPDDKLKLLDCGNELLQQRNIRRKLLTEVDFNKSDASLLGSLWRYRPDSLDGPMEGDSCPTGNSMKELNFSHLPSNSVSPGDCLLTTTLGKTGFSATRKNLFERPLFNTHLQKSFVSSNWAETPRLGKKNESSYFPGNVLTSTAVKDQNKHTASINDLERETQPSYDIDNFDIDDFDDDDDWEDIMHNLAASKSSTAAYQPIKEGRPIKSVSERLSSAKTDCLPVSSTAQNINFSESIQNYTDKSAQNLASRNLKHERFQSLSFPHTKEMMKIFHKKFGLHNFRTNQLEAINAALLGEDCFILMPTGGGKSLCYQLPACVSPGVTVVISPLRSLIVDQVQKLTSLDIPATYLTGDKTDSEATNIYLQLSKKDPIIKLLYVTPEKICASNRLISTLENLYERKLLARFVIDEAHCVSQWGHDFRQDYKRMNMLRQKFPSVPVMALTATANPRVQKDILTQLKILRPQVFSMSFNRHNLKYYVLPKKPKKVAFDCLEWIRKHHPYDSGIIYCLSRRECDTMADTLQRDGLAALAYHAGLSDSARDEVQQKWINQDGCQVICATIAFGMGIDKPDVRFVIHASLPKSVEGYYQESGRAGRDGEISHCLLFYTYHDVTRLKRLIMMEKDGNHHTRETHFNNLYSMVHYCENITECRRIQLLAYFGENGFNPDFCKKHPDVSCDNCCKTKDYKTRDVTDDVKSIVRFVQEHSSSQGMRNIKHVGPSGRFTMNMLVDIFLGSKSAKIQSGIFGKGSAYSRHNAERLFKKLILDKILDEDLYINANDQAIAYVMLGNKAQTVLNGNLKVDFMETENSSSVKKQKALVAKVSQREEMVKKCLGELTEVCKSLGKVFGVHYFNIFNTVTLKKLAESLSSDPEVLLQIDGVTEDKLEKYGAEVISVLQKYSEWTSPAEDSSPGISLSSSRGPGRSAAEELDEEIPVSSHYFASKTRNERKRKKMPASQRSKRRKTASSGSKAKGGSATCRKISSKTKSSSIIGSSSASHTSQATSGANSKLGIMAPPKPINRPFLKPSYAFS
How it was run: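 BLM 50 nM in 25 mM Tris-HCl pH 8.0, 5 mM NaCl, 2 mM MgCl2, 1 mM DTT, 0.01% Tween-20, 2.5 ug/ml poly(dI-dC); 15 min cpd preinc, RT. Start: 200 nM forked DNA + 2 mM ATP (final). TAMRA read, 2 reads 2 h apart.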

Nc1nc(SCc2ccc([N+](=O)[O-])cc2)c2ncn([C@@H]3O[C@H](CO)[C@H](O)[C@H]3O)c2n1
inactive: Potency [1]

Nc1ncnc2c1ncn2[C@@H]1O[C@H](C(=O)NC2CC2)[C@H](O)[C@H]1O
inactive: Potency [2] | Potency [3] | outcome [4]

CN1C[C@H](C(=O)N[C@]2(C)O[C@@]3(O)C4CCCN4C(=O)[C@H](Cc4ccccc4)N3C2=O)C[C@@H]2c3cccc4[nH]cc(c34)C[C@H]21 (stereo partly specified)
inactive: Potency [1]
active: Potency ([5]; parasite line A) 8.91 µM | Potency ([5]; parasite line B) 4.47 µM

CC(C)(C)[C@]1(O)CCN2CC3c4ccccc4CCc4cccc(c43)[C@@H]2C1 (stereo partly specified)
active: Potency [2] 5.62 µM and 5.01 µM | Potency [3] 6.31 µM and 5.01 µM | Potency [6] 2.82 µM and 2.24 µM
inactive: Potency [1]

CN(C)C1C(=O)C(C(N)=O)=C(O)[C@@]2(O)C(=O)C3=C(O)c4c(O)ccc(Cl)c4[C@@H](O)C3C[C@@H]12 (stereo partly specified)
active: Potency [6] 0.891 µM
inactive: outcome [4] | Potency [1]

CC(C)C[C@H]1C(=O)N2CCCC2[C@]2(O)O[C@](NC(=O)[C@@H]3C=C4c5cccc6[nH]c(Br)c(c56)C[C@H]4N(C)C3)(C(C)C)C(=O)N12 (stereo partly specified)
inactive: Potency [1]
active: Potency ([5]; parasite line A) 11.2 µM | Potency ([5]; parasite line B) 5.62 µM

CCn1c(=O)c2[nH]c(-c3ccccc3)nc2n(CC)c1=O
active: Potency [8] 1 µM
inactive: activity change, negative = inhibition [7] -2.19% [at 38 µM] | activity change, negative = inhibition [9] 15.8% [at 38 µM] | activity, negative = inhibition [10] 6.25% [at 38 µM] | Potency [11] > 46 µM | Potency [12] > 46 µM | outcome [13] | Potency [14] | outcome [15] | outcome [16] | Potency [3] | Potency [1] | Potency [17]

COC(=O)c1c(-c2cc(OC)c(OC)c(OC)c2)c2ccc(OCc3ccccn3)cc2c(=O)n1-c1ccc(N)cc1
inactive: activity change, negative = inhibition [7] -16.9% [at 38 µM] | Potency [8] | activity change, negative = inhibition [9] 10.6% [at 38 µM] | activity, negative = inhibition [10] -8.64% [at 38 µM] | Potency [11] > 46 µM | Potency [12] > 46 µM | outcome [13] | Potency [14] | outcome [15] | outcome [16] | Potency [1]
active: Potency [2] 0.891 µM | Potency [3] 2.82 µM | Potency [6] 2.24 µM

COc1cc2c(cc1OC)C(c1ccccc1)CN(C)CC2 (stereo unspecified)
inactive: outcome [4] | Potency [17] | activity, negative = inhibition ([5]; parasite line A) -10.7% | activity, negative = inhibition ([5]; parasite line B) -13.2%
active: Potency [6] 7.94 µM

CCSC(N)=Nc1ccc(C(F)(F)F)cc1
active: Potency [8] 2.51 µM
inactive: activity change, negative = inhibition [7] -5.3% [at 38 µM] | activity change, negative = inhibition [9] 0.554% [at 38 µM] | activity, negative = inhibition [10] 13.4% [at 38 µM] | Potency [11] > 46 µM | Potency [12] > 46 µM | outcome [13] | outcome [15] | outcome [16] | Potency [2] | outcome [4]

CC(O)[C@@H](O)[C@H]1CNc2nc(N)[nH]c(=O)c2N1 (stereo partly specified)
inactive: Potency [2] | Potency [3] | Potency [6]

OC[C@H]1O[C@@H](n2cnc3c(N[C@H]4CC5CCC4C5)ncnc32)[C@H](O)[C@@H]1O (stereo partly specified)
inactive: Potency [2] | Potency [3]

NC(=S)c1ccc[n+]([C@@H]2O[C@@H](COP(=O)([O-])OP(=O)(O)OC[C@H]3O[C@@H](n4cnc5c(N)ncnc54)[C@H](OP(=O)(O)O)[C@H]3O)C(O)C2O)c1 (stereo partly specified)
inactive: Potency [2] | Potency [3] | Potency [6] | outcome [4]

CCCC(=O)NCCc1c2n(c3ccc(OC)cc13)Cc1ccccc1-2
active: Potency [8] 2.51 µM | Potency [2] 11.2 µM | Potency [6] 7.08 µM
inactive: activity change, negative = inhibition [7] -34.8% [at 38 µM] | activity change, negative = inhibition [9] -10.2% [at 38 µM] | Potency [11] > 46 µM | Potency [12] > 46 µM | outcome [13] | Potency [14] | outcome [15] | outcome [16] | outcome [4] | Potency [1] | Potency [17]

CNC(=O)[C@H]1O[C@@H](n2cnc3c(NCc4ccc(N)cc4)ncnc32)[C@H](O)[C@H]1O
inactive: Potency [3] | Potency [1]

OC[C@H]1O[C@@H](n2cnc3c(NC4CCCC4)ncnc32)[C@H](O)[C@H]1O
inactive: Potency [3] | Potency [17]

CNc1ncnc2c1ncn2[C@@H]1O[C@H](CO)[C@H](O)[C@H]1O
inactive: Potency [2] | Potency [3] | Potency [6]

NC(=S)NCCCC(N)C(=O)O (stereo unspecified)
inactive: Potency [2] | Potency [6]

CN1CCc2cc(Cl)c(O)cc2C(c2ccccc2)C1 (stereo unspecified)
active: Potency [2] 7.94 µM | Potency [3] 11.2 µM | Potency [6] 4.47 µM
inactive: outcome [4] | Potency [17]

NCCCCNS(=O)(=O)c1cccc2c(Cl)cccc12
inactive: activity change, negative = inhibition [7] -2.83% [at 38 µM] | activity change, negative = inhibition [9] -12.9% [at 38 µM] | activity, negative = inhibition [10] 3.48% [at 38 µM] | Potency [11] > 46 µM | Potency [12] > 46 µM | outcome [13] | Potency [14] | outcome [15] | outcome [16] | Potency [17]
active: Potency [8] 15.8 µM | Potency [2] 8.91 µM | Potency [3] 10 µM | Potency [6] 11.2 µM
